Measured values from PubChem BioAssay (EPA / NIEHS).
Inconclusive results are not listed. The source made the active and inactive calls. How the source made its calls, unless noted: active means hit-call score of the fitted dose curve at least 0.9, where 1 is the maximum; inconclusive means response in the unintended direction; inactive means score below 0.9.

How the values were obtained:
[1] = ACEA_ER_AUC_viability: ACEA Biosciences xCELLigence Real-Time Cell Analysis on Estrogen Receptor Agonism for Viability (AID 2283782);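 further: continuous compound exposure with impedance area under curve over 80 h; hit means loss of impedance signal meaning reduced cell growth or viability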
In short: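 T-47D; phenol red-free RPMI1640 + 10% CS-FBS; 8 conc., 1:4 serial, max 100 uM final, ≤0.5% DMSO; n = 2; continuous exposure; impedance monitored to 80 h post-dose; AUC vs DMSO.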

[2] = biological target: T1, Thyroid hormone receptor alpha (Rattus norvegicus) + Thyroid hormone receptor beta (Rattus norvegicus) (UniProt P18113+P63059); experiment: TOX21_TR_LUC_GH3_Agonist_Followup: Tox21 GH3 Thyroid Hormone Receptor Agonism Luciferase Follow-Up Assay (AID 2283939)
In short: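 Rat GH3 cells (1,500/well) in serum-free assay medium, treated with 15-point series, 92 uM to 5 nM final, for 24 h at 37C. Luciferase via ONE-Glo luminescence; gain of signal fitted against DMSO, T3 positive control.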

THRA (gene 7067) [3] = biological target: THRA (gene 7067) (UniProt P10827); experiment: TOX21_TRA_COA_Agonist_Followup_ratio: Tox21 Thyroid Hormone Receptor alpha Agonism through Coactivator Recruitment Follow-Up Assay, Ratio (AID 2283948; active means hit-call score of the fitted dose curve at least 0.9, where 1 is the maximum; inactive means score below 0.9)
In short: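 First, compound was incubated with 2.5 nM GST-TRα LBD in 0.10% BSA. Next, 200 nM fluorescein-SRC-2 and 2 nM Tb-anti-GST antibody were added. Finally, the 520:495 nm ratio was normalized to DMSO and T3 controls.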

THRB (gene 7068) [4] = biological target: THRB (gene 7068) (UniProt P10828); experiment: TOX21_TRB_BLA_Agonist_Followup_ratio: Tox21 Thyroid Hormone Receptor beta Agonism Beta-lactamase (BLA) Follow-Up Assay, Ratio (AID 2283954)
In short: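 Human TRβ LBD–GAL4 DBD fusion in GeneBLAzer UAS-bla HEK293T cells; 11 concentrations in triplicate, 18 h at 37°C/5% CO2, T3 as agonist control. CCF4-AM substrate 2 h at room temperature; 460:530 nm ratio fitted for gain of signal versus DMSO.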

THRB (gene 7068) [5] = biological target: THRB (gene 7068) (UniProt P10828); experiment: TOX21_TRB_COA_Agonist_Followup_ratio: Tox21 Thyroid Hormone Receptor beta Agonism through Coactivator Recruitment Follow-Up Assay, Ratio (AID 2283963; active means hit-call score of the fitted dose curve at least 0.9, where 1 is the maximum; inactive means score below 0.9)
In short: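 Signal is the 520/495 nm emission ratio (excitation 340 nm), scaled between DMSO-only wells as 0% and T3 wells as 100%. It reflects fluorescein-labeled SRC-2 peptide recruitment to GST-TRβ ligand-binding domain detected via terbium anti-GST antibody.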

[6] = biological target: Retinoic acid receptor RXR-alpha (Homo sapiens) (UniProt P19793); experiment: TOX21_TR_RXR_BLA_Agonist_Followup_ratio: Tox21 Thyroid Hormone Receptor beta Retinoid X Receptor alpha (RXRa) Agonism Beta-lactamase (BLA) Follow-Up Assay, Ratio (AID 2283968)
In short: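 HEK293T RXRa-bla, qHTS; cpd 11-pt conc. in triplicate, 16 h 37C/5% CO2; CCF4-AM 2 h RT; ratio 460:530 nm; agonist direction vs DMSO; 9-cis retinoic acid as positive control.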

[7] = TOX21_TR_RXR_BLA_Agonist_Followup_viability: Viability Assessment in the Tox21 Thyroid Hormone Receptor beta Retinoid X Receptor alpha (RXRa) Agonism Beta-lactamase (BLA) Follow-Up Assay (AID 2283970)
In short: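 Cells: HEK293T RXRa-UAS-bla, 2,500/well; medium phenol red-free DMEM + 2% charcoal-stripped FBS; 16h, 37C/5% CO2; qHTS concentration series. Read: CellTiter-Glo luminescence (ATP); bidirectional fit, DMSO = baseline.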

PGR (gene 5241) [8] = biological target: PGR (gene 5241) (UniProt P06401); experiment: TOX21_PR_BLA_Followup_Agonist_ratio: Tox21 HEK293 Progesterone Receptor (PR) Agonism Beta-lactamase Follow-Up Assay, Ratio (AID 2283933)
In short: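 HEK293T PR-UAS-bla, 2% CS-FBS; 6 hr preincubation, cpd/DMSO pinned, 16 hr 37C/5% CO2; LiveBLAzer B/G 2 hr RT; FRET ch2/ch1 ratio, agonist direction vs DMSO. Viability by CellTiter-Glo in same wells.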

PGR (gene 5241) [9] = biological target: PGR (gene 5241) (UniProt P06401); experiment: TOX21_PR_BLA_Followup_Antagonist_ratio: Tox21 HEK293 Progesterone Receptor (PR) Antagonism Beta-lactamase Follow-Up Assay, Ratio (AID 2283934)
In short: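 HEK293T PR-UAS-bla, 2% CS-FBS; 6 hr plating, then cpd + R5020 (1 nM final), 16 hr 37C/5% CO2. B/G FRET substrate 2 h RT. Ratio ch2/ch1 vs DMSO; CellTiter-Glo viability multiplexed, autofluorescence checked.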

[10] = TOX21_PR_BLA_Followup_Agonist_viability: Viability Assessment in the Tox21 HEK293 Progesterone Receptor (PR) Agonism Beta-lactamase Follow-Up Assay (AID 2283935);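 further: cells exposed to compound for 16 hr at 37 °C; signal loss means lower viability so actives are cytotoxic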
In short: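 HEK293T PR-UAS-bla, 3,000 cells/well, 2% CS-FBS; 6 hr pre-incubation; cpd in DMSO, 16 hr 37C; LiveBLAzer 2 hr RT, then CellTiter-Glo 30 min RT, luminescence. Decrease = lost viability.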

[11] = TOX21_PR_BLA_Followup_Antagonist_viability: Viability Assessment in the Tox21 HEK293 Progesterone Receptor (PR) Antagonism Beta-lactamase Follow-Up Assay (AID 2283936);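 further: hits lower the luminescence signal meaning cytotoxicity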
In short: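 PR-UAS-bla HEK293T cells (3,000/well, 2% charcoal-stripped FBS) given compound plus R5020 agonist, 16 h at 37C. CellTiter-Glo added after bla read, 30 min at room temperature; luminescence loss indicates cytotoxicity.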

PGR (gene 5241) [12] = biological target: PGR (gene 5241) (UniProt P06401); experiment: TOX21_PR_LUC_Followup_Agonist: Tox21 HEK293 Progesterone Receptor (PR) Agonism Luciferase Follow-Up Assay (AID 2283937; active means hit-call score of the fitted dose curve at least 0.9, where 1 is the maximum; inactive means score below 0.9)
In short: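 Cells: HEK293-PR-A-luc, 3,000/well, 10% charcoal-stripped FBS assay medium. Compound added after 5 h; 16 h, 37C, 0% CO2. ONE-Glo luciferase, luminescence. Positive fit vs DMSO.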

PGR (gene 5241) [13] = biological target: PGR (gene 5241) (UniProt P06401); experiment: TOX21_PR_LUC_Followup_Antagonist: Tox21 HEK293 Progesterone Receptor (PR) Antagonism Luciferase Follow-Up Assay (AID 2283938);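 further: curve fitted upward as signal gain over DMSO baseline despite antagonist label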
In short: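 A follow-up to the PR bla screen using HEK293-PR-A-luc cells, multiplexed with cell viability to flag cytotoxicity. Reporter luminescence after 16 h compound exposure was analysed relative to DMSO.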

[14] = TOX21_PR_LUC_Followup_Agonist_viability: Viability Assessment in the Tox21 HEK293 Progesterone Receptor (PR) Agonism Luciferase Follow-Up Assay (AID 2283941);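 further: loss of signal means cytotoxicity so actives lower viability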
In short: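 Cells were kept 5 days in charcoal-stripped serum medium before plating HEK293-PR-A-luc at 3,000 cells/well. After 5 h they received DMSO-dissolved compound and incubated 16 h at 37C. Viability was taken from CellTiter-Glo ATP luminescence.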

[15] = TOX21_PR_LUC_Followup_Antagonist_viability: Viability Assessment in the Tox21 HEK293 Progesterone Receptor (PR) Antagonism Luciferase Follow-Up Assay (AID 2283940)
In short: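 Multiplexed viability counter-screen: after 5 days in charcoal-stripped-FBS medium, HEK293-PR-A-luc cells are plated, pinned with DMSO-dissolved compounds for 16 h at 37C, and ATP content is quantified luminescently via CellTiter-Glo.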

[16] = biological target: T1, Thyroid hormone receptor alpha (Rattus norvegicus) + Thyroid hormone receptor beta (Rattus norvegicus); experiment: TOX21_TR_LUC_GH3_Antagonist_Followup: Tox21 GH3 Thyroid Hormone Receptor Antagonism Luciferase Follow-Up Assay (AID 2283942)
In short: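 Confirmatory qHTS, antagonist mode: T3 (1.0 nM final) + test cpd, 15 conc, 92 uM–5nM final, GH3 rat pituitary line, 24 h, 37C. Luc reporter, RLU vs DMSO.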

THRA (gene 7067) [17] = biological target: THRA (gene 7067) (UniProt P10827); experiment: TOX21_TRA_COA_Antagonist_Followup_ratio: Tox21 Thyroid Hormone Receptor alpha Antagonism through Coactivator Recruitment Follow-Up Assay, Ratio (AID 2283953)
In short: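 520:495 nm emission ratio (excitation 340 nm) reports fluorescein-SRC-2 peptide recruitment to GST-TRα LBD by TR-FRET with Tb anti-GST antibody. Values were normalized to DMSO (0%) and T3 control wells (100%); loss of signal indicated antagonism.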

[18] = CCTE_Deisenroth_AIME_96WELL_CTox_Active: Cytotoxicity Assessment (CTOX) in CCTE's 96-well Estrogen Receptor Transactivation Assay with AIME metabolic competence (metabolism positive), Deisenroth Lab (AID 2284028)
In short: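 Chemicals (0.002–200 uM) were first incubated 2 h with alginate-immobilized phenobarbital/beta-naphthoflavone-induced male rat liver S9; conditioned medium then went onto VM7Luc4E2 cells for 24 h, with viability read by protease-substrate fluorescence, fitted bidirectionally.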

[19] = CCTE_Shafer_MEA_dev_active_electrodes_number: CCTE's Neural Network Formation Assay for Number of Active Electrodes, Shafer Lab (AID 2284040)
In short: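 Primary rat cortical neurons on 16-electrode MEA wells, exposed from day 0 through day 12 with compound renewed at DIV 5 and 9 feeds. Active electrodes (mean firing ≥5 spikes/min) counted at DIV 5, 7, 9, 12; trapezoidal AUC across days, loss-of-signal versus DMSO.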

[20] = CCTE_Shafer_MEA_dev_bursting_electrodes_number: CCTE's Neural Network Formation Assay for Number of Bursting Electrodes, Shafer Lab (AID 2284043)
In short: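 Read-out is the per-well number of electrodes bursting at least once every 2 minutes, recorded on days 5, 7, 9 and 12 and collapsed by trapezoidal area under the curve. Cultures were primary rat cortical neurons on MEA plates, treated continuously from plating.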

Measured: AC50

Sequence of THRA (gene 7067) (P10827 whole entry, looked up, the tested form may be a part): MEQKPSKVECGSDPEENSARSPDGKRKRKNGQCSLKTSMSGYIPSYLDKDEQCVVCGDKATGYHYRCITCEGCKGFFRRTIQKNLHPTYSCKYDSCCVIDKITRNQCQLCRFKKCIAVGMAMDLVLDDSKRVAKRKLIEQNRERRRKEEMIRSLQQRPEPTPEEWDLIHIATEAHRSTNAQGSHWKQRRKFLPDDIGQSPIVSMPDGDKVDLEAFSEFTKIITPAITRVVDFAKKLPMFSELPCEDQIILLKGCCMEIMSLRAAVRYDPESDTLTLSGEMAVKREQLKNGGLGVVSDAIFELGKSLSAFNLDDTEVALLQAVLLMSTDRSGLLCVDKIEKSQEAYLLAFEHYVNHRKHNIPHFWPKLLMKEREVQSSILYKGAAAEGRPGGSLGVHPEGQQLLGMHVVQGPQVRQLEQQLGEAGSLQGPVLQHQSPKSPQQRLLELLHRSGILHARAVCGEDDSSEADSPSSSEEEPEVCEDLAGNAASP
Sequence of PGR (gene 5241) (P06401 whole entry, looked up): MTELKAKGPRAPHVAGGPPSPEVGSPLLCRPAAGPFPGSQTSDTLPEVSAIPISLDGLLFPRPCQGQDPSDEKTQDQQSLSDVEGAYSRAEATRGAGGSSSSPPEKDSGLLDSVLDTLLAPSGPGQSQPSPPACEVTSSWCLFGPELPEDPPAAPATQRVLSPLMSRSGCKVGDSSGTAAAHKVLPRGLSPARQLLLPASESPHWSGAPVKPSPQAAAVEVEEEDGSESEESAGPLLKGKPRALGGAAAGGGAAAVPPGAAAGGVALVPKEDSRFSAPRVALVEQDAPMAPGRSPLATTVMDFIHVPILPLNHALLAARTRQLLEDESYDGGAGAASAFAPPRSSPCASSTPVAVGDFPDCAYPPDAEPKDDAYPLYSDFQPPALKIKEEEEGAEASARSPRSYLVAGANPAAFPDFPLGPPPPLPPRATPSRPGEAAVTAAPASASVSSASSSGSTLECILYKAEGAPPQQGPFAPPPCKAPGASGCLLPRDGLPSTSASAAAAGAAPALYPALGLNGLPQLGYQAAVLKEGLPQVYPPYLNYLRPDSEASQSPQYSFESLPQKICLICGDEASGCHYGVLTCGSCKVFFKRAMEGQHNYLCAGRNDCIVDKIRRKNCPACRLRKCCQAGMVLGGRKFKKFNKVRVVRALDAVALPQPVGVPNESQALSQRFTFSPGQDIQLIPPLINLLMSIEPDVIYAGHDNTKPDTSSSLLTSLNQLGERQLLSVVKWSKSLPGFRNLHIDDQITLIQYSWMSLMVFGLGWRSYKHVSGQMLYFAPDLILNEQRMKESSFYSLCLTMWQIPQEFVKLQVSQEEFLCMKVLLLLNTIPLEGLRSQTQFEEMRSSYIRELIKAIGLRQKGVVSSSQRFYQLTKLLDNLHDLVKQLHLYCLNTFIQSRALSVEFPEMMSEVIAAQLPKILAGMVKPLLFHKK
Sequence of THRB (gene 7068) (P10828 whole entry, looked up, the tested form may be a part): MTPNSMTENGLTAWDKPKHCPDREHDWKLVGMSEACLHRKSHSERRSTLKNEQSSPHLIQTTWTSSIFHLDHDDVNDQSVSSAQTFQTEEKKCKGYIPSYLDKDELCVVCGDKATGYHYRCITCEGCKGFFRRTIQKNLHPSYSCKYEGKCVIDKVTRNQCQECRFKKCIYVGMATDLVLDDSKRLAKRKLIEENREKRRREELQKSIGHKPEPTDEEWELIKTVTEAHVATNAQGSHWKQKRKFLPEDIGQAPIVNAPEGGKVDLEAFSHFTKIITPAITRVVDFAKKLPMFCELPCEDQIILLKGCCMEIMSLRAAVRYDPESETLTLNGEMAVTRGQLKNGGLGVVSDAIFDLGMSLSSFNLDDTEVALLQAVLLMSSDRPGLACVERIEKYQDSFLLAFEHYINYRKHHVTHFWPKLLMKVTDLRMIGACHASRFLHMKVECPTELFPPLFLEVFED
T1 sequence (P63059 whole entry, looked up): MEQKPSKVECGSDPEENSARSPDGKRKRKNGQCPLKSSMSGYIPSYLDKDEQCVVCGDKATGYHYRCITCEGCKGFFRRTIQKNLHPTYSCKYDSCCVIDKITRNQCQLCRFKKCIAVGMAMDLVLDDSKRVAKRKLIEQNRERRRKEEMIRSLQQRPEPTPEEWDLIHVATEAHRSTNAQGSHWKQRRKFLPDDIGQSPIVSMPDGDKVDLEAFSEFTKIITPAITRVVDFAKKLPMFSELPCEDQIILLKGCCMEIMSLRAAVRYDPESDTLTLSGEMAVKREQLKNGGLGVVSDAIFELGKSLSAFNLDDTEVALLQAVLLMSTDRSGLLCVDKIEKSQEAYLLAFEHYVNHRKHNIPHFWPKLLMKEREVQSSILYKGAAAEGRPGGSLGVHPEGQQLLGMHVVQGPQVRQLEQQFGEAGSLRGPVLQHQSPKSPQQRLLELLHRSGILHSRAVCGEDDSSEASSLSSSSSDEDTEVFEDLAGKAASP
T1 sequence (P18113 whole entry, looked up): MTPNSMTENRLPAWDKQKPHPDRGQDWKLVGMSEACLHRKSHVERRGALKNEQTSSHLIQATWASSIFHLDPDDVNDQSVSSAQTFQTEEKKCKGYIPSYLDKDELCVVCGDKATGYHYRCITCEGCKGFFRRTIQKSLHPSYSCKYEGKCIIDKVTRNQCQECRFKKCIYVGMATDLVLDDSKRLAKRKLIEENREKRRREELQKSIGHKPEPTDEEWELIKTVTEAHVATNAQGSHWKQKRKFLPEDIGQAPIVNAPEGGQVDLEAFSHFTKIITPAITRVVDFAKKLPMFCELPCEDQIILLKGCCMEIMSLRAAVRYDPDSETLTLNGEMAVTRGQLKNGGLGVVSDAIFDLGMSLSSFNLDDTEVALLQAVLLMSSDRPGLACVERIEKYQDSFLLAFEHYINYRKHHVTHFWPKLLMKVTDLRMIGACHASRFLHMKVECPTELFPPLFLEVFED
Sequence of Retinoic acid receptor RXR-alpha (Homo sapiens) (P19793 whole entry, looked up): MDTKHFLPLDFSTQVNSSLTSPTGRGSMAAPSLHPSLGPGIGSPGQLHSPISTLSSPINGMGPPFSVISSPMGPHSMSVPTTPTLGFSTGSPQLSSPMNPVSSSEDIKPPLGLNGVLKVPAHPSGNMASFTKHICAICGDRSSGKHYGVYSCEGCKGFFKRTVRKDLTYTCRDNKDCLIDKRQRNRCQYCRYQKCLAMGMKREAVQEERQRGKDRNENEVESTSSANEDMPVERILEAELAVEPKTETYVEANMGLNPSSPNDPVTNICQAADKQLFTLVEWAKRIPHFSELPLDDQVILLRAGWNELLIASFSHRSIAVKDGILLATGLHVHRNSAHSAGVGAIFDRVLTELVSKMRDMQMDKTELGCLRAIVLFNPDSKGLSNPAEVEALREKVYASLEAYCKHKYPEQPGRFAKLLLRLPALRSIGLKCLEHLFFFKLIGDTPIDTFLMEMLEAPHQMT

CNC(=O)ON=C(CSC)C(C)(C)C
inactive: [1] | [2] | THRA (gene 7067) [3] | THRB (gene 7068) [4] | THRB (gene 7068) [5] | [6] | [7]

CCOC(=O)C1(c2ccccc2)CCN(CCC(C#N)(c2ccccc2)c2ccccc2)CC1
inactive: PGR (gene 5241) [8] | [10] | [11] | PGR (gene 5241) [12] | PGR (gene 5241) [13] | [14]
active: PGR (gene 5241) [9] 13.7 µM

C=CC[C@]1(O)CC[C@H]2[C@@H]3CCC4=CC(=O)CCC4=C3C=C[C@@]21C
inactive: PGR (gene 5241) [9] | [10] | [11] | PGR (gene 5241) [13] | [15] | [14] | [16]

CCN(CC)CCO[C@H]1CC[C@@]2(C)C(=CC[C@@H]3[C@@H]2CC[C@]2(C)C(=O)CC[C@@H]32)C1
inactive: [16] | THRA (gene 7067) [17]

O=c1oc2ccccc2c(O)c1Cc1c(O)c2ccccc2oc1=O
inactive: THRA (gene 7067) [17]

c1ccc2c(c1)cc1ccc3cccc4ccc2c1c34
inactive: [18] | [19] | [20]
